Sampled rows, rich in hits. Any-hit rate of the full collection: about 17%.
ATXN2 expr inh – inhibitors of ATXN2 expression; HEK-293 ATXN2-luciferase reporter, luminescence, 24 h; actives 0.72% (n = 360,000); Potency, µM (titrated, usually from 57 µM), for the others: at the highest dose activity change, negative = inhibition, hits mostly inhibitors; also: % is scaled to controls: 0 for no effect and ±100 for the full control effect; nearly all actives have a fitted effect of over 55% in size
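qHTS (up to 57 uM final) was run with 24 h compound exposure of reporter cells at 37 °C. Each well was multiplexed: SteadyGlo luminescence measured ATXN2-luciferase expression after a fluorogenic Gly-Phe-AFC viability readout (25 uM final).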
TDP1 cell noCPT – qHTS for Inhibitors of human tyrosyl-DNA phosphodiesterase 1 (TDP1): qHTS in cells in absence of CPT | actives 15% (n = 420,000) | Potency, µM (highest dose often 46.2 µM), for the others: at the top dose activity change, negative = growth inhibition, usual class: inhibitors | AID 686978, 2013 | DT40 Tdp1-/- hTDP1 cells, no CPT, ATP luminescence, 48 h; also: % is scaled to controls: 0 for no effect and ±100 for the full control effect; nearly all actives have a fitted effect of over 55% in size
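A cellular qHTS used chicken DT40 cells lacking endogenous Tdp1 but carrying stably transfected human TDP1. Compounds were applied without camptothecin, and cell growth kinetics were judged by ATP-dependent luminescence after ≥48 hr.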
DT40 TDP1 CPT – DT40-hTDP1 cell growth loss with CPT; actives 12% (n = 420,000); chicken DT40 Tdp1-/-;hTDP1 cells + 20 nM CPT, ATP luminescence, 48 h; Potency, µM (doses to about 46.2 µM), inactives show at the top dose activity change, negative = growth inhibition, most hits filed as inhibitors; AID 686979; also: % is scaled to controls: 0 for no effect and ±100 for the full control effect; nearly all actives have a fitted effect of over 55% in size
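Cell growth measured by CellTiter-Glo luminescence after a minimum 48 h, 37 C compound exposure with 20 nM CPT in Tdp1-knockout DT40 cells stably expressing hTDP1, seeded 400/well; qHTS titration format.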
TGFb inhibitor – inhibitors of TGF-b signaling. HepG2 CAGA-GFP TGF-b/SMAD3 reporter, GFP fluorescence, 18 h; TGF-beta stimulated, 500 pg/mL final. Potency, µM (highest dose often 46.1 µM), without a hit: at the top dose activity, negative = inhibition, hits mostly inhibitors. actives 1.2% (n = 410,000); also: % is scaled to controls: 0 for no effect and ±100 for the full control effect; nearly all actives have a fitted effect of over 65% in size
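Cell-based qHTS in HEPG2 carrying a CAGA-GFP Smad reporter; compounds added before 500 pg/mL final TGF-beta, 18 h incubation at 37 degrees C, GFP fluorescence quantified per cell by imaging cytometry.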
HepG2 tox – counter-screen for TGF-b inhibitors: cytotoxicity in HepG2 cells; HepG2 CAGA-GFP viability, ATP luminescence, 18 h; Potency, µM (top dose mostly 46.1 µM), for the others: at the highest dose activity change, negative = cytotoxicity, hits mostly cytotoxic; actives 0.76% (n = 410,000)
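HepG2 CAGA-GFP cells (1000/well, DMEM with 1% FBS) received compound, then TGF-beta at 500 pg/mL final, and were incubated 18 hours at 37 degrees C. Viability was read by CellTiter-Glo luminescence. Media-only wells were set as complete cell-killing and DMSO as no toxicity.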
S2 tox – reduces viability in counter-screen for ATXN expression inhibitors. Potency, µM (doses to about 56.7 µM), most hits filed as cytotoxic. S2 cells (HEK-293 line with an ATXN2-luciferase reporter) viability, CellTiter-Fluor protease fluorescence, 24 h. actives 0.49% (n = 400,000); also: nearly all actives have a fitted effect of over 40% in size
* marks the source's active call; other numbers are inactive results. Calls follow the shape of the dose curve; as a rule, active = well fitted curve in the direction sought with a large enough effect; inconclusive = small, poorly fitted or top-dose-only effect, or another doubt; inactive = no such curve, though single readings can be large; an effect the other way counts as inactive or inconclusive. Potency is read from the fitted curve at half-maximal effect.

How did COc1ccc(-n2c(-c3ccc(C(C)(C)C)cc3)n[nH]c2=S)c(OC)c1 do in these assays?
TDP1 cell noCPT: 23µM*; DT40 TDP1 CPT: 16µM*; TGFb inhibitor: -10%; HepG2 tox: -20%; S2 tox: inactive

How did CC(=O)C(=Cc1ccc(-c2ccccc2)cc1)C(=O)c1ccccc1 do in these assays?
ATXN2 expr inh: inconclusive; TDP1 cell noCPT: inconclusive; DT40 TDP1 CPT: 18µM*

What do the screens show for `O=C(NCc1ccccc1)c1cccc(COc2ccccc2Cl)c1`?
ATXN2 expr inh: 1%; TDP1 cell noCPT: -24%; DT40 TDP1 CPT: -15%; TGFb inhibitor: -16%; HepG2 tox: -17%; S2 tox: inactive

What do the screens show for `O=C(CN1CCN(c2ccccc2O)CC1)Nc1cc([N+](=O)[O-])ccc1Cl`?
TDP1 cell noCPT: inconclusive; DT40 TDP1 CPT: inconclusive; TGFb inhibitor: -8%; HepG2 tox: 0%; S2 tox: inactive

Results for CC(C)CN1CCC2(CC1)CCN(C(=O)c1cccc(F)c1)CC2 ?
TDP1 cell noCPT: -15%; DT40 TDP1 CPT: -6%

What do the screens show for `O=C(Nc1nc(-c2ccccn2)cs1)c1cc2ccccc2o1`?
ATXN2 expr inh: -19%; TDP1 cell noCPT: 7.3µM*; DT40 TDP1 CPT: inconclusive; TGFb inhibitor: inconclusive; HepG2 tox: -32%; S2 tox: inactive

How did C=Cc1ccc(CSc2nc(-c3ccccc3C)nc3c2Cc2c(CO)cnc(C)c2O3)cc1 do in these assays?
ATXN2 expr inh: inconclusive; TDP1 cell noCPT: 21µM*; DT40 TDP1 CPT: inconclusive; TGFb inhibitor: -8%; HepG2 tox: -2%; S2 tox: inconclusive

What do the screens show for `COc1ccccc1N1CCN(C(=O)C2CCN(C(=O)c3cccc(Cl)c3)CC2)CC1`?
ATXN2 expr inh: -16%; TDP1 cell noCPT: inconclusive; DT40 TDP1 CPT: inconclusive; TGFb inhibitor: 5%; HepG2 tox: -6%; S2 tox: inactive

Results for Cc1ccccc1OC1(C)CCN(Cc2ccc3ccccc3c2)C1 (stereo not given) ?
ATXN2 expr inh: -5%; TDP1 cell noCPT: 16µM*; DT40 TDP1 CPT: inconclusive; TGFb inhibitor: -12%; HepG2 tox: -34%; S2 tox: inactive

What do the screens show for `N=c1n(CCO)c2ccccc2n1CCOc1ccc(F)cc1`?
ATXN2 expr inh: -17%; TDP1 cell noCPT: -82%; DT40 TDP1 CPT: 21µM*; TGFb inhibitor: 21%; HepG2 tox: 5%; S2 tox: inactive

Results for CN(CCOc1ccccc1)C(=O)C1CCC(=O)N(CCc2ccc(Cl)cc2)C1 (stereo not given) ?
ATXN2 expr inh: 47%; TDP1 cell noCPT: inconclusive; DT40 TDP1 CPT: inconclusive; TGFb inhibitor: -18%; HepG2 tox: 4%; S2 tox: inactive

Results for CCOc1ccccc1-c1nc2c(s1)CCc1onc(-c3ccc(OC)cc3)c1-2 ?
ATXN2 expr inh: -3%; TDP1 cell noCPT: -24%; DT40 TDP1 CPT: inconclusive; TGFb inhibitor: -3%; HepG2 tox: -1%; S2 tox: inactive

How did COc1ccc(NC(=O)c2cc(C3CCCCN3C(=O)c3cccs3)on2)c(C)c1 (stereo not given) do in these assays?
ATXN2 expr inh: -22%; TDP1 cell noCPT: 21µM*; DT40 TDP1 CPT: 21µM*; TGFb inhibitor: -3%; HepG2 tox: -4%; S2 tox: inconclusive

Results for Cc1ccc(N2CCN(c3nc4ccc(C(=O)c5ccccc5)cc4n4cnnc34)CC2)c(C)c1 ?
TDP1 cell noCPT: 18µM*; DT40 TDP1 CPT: inconclusive; TGFb inhibitor: 0%; HepG2 tox: -11%

How did COc1cccc(/C=N/Nc2nc3ccccc3n3cnnc23)c1 do in these assays?
ATXN2 expr inh: 1%; TDP1 cell noCPT: inconclusive; DT40 TDP1 CPT: -15%; TGFb inhibitor: 10%; HepG2 tox: 0%; S2 tox: inactive

How did CC(=O)N1c2ccc(S(=O)(=O)N3CCCC3C(=O)NCc3ccc(Cl)cc3)cc2CC1C (stereo not given) do in these assays?
ATXN2 expr inh: -8%; TDP1 cell noCPT: inconclusive; DT40 TDP1 CPT: 21µM*; TGFb inhibitor: -14%; HepG2 tox: -16%; S2 tox: inactive

Results for CCCCCC(=O)N1CCN(c2ccc(C(C)=O)cc2F)CC1 ?
ATXN2 expr inh: 1%; TDP1 cell noCPT: 21µM*; DT40 TDP1 CPT: 15µM*; TGFb inhibitor: -5%; HepG2 tox: -14%; S2 tox: inactive

What do the screens show for `COc1ccc(OC)c(Nc2ncnc3c2cnn3-c2cccc(C)c2)c1`?
ATXN2 expr inh: 4%; TDP1 cell noCPT: 4.6µM*; DT40 TDP1 CPT: 5.2µM*; TGFb inhibitor: 5%; HepG2 tox: -30%; S2 tox: inactive

What do the screens show for `O=C(CSc1ccc2c(c1)OCCO2)Nc1ccc2c(c1)OCO2`?
ATXN2 expr inh: -3%; TDP1 cell noCPT: inconclusive; DT40 TDP1 CPT: inconclusive; TGFb inhibitor: -20%; HepG2 tox: 12%; S2 tox: inactive

What do the screens show for `O=C(Nc1ccc(Cl)cc1)N1CCCN(Cc2ccccc2F)C1`?
ATXN2 expr inh: -21%; TDP1 cell noCPT: inconclusive; DT40 TDP1 CPT: 25µM*; TGFb inhibitor: 7%; HepG2 tox: -54%; S2 tox: inactive

How did O=C(CSCc1c(Cl)cccc1Cl)Nc1ccccc1C(=O)N1CCOCC1 do in these assays?
ATXN2 expr inh: -7%; TDP1 cell noCPT: 21µM*; DT40 TDP1 CPT: inconclusive; TGFb inhibitor: 10%; HepG2 tox: -25%; S2 tox: inactive

How did CN1CCN(C(=O)CSc2nc3ccc(NC(=O)c4ccccc4F)cc3s2)CC1 do in these assays?
TDP1 cell noCPT: inconclusive; DT40 TDP1 CPT: inconclusive; TGFb inhibitor: -28%; HepG2 tox: -27%; S2 tox: inactive

Results for O=C(Nc1cnn(Cc2ccc(Cl)cc2Cl)c1)c1cc(-c2cccs2)on1 ?
ATXN2 expr inh: inconclusive; TDP1 cell noCPT: inconclusive; DT40 TDP1 CPT: -35%; TGFb inhibitor: inconclusive; HepG2 tox: -32%; S2 tox: inconclusive

How did O=S(=O)(Nc1ccc(O)c2ncccc12)c1ccccc1F do in these assays?
ATXN2 expr inh: 39%; TGFb inhibitor: -21%; HepG2 tox: -20%; S2 tox: inactive

Assay outcomes deposited in PubChem by National Center for Advancing Translational Sciences (NCATS).
